According to article PMC4336329 (PLoS ONE, 2015):
Among all 310,000 compounds or so, about 14,000 (4.5%) showed an effect of 50% or more. Effects have a minus sign here. The sample holds strong results, similar compounds and a random draw of the others, so the mix is not that of the screen.

Target: human ether-à-go-go-related gene (hERG) potassium channel (human, UniProt Q12809)
Experiment: primary screen, population patch clamp on CHO cells stably expressing hERG; higher = less effect of the substance
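Note: peak tail current of the secondary pulse compared with the same well before compound.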

Chain of human ether-à-go-go-related gene (hERG) potassium channel (Q12809 whole entry, looked up): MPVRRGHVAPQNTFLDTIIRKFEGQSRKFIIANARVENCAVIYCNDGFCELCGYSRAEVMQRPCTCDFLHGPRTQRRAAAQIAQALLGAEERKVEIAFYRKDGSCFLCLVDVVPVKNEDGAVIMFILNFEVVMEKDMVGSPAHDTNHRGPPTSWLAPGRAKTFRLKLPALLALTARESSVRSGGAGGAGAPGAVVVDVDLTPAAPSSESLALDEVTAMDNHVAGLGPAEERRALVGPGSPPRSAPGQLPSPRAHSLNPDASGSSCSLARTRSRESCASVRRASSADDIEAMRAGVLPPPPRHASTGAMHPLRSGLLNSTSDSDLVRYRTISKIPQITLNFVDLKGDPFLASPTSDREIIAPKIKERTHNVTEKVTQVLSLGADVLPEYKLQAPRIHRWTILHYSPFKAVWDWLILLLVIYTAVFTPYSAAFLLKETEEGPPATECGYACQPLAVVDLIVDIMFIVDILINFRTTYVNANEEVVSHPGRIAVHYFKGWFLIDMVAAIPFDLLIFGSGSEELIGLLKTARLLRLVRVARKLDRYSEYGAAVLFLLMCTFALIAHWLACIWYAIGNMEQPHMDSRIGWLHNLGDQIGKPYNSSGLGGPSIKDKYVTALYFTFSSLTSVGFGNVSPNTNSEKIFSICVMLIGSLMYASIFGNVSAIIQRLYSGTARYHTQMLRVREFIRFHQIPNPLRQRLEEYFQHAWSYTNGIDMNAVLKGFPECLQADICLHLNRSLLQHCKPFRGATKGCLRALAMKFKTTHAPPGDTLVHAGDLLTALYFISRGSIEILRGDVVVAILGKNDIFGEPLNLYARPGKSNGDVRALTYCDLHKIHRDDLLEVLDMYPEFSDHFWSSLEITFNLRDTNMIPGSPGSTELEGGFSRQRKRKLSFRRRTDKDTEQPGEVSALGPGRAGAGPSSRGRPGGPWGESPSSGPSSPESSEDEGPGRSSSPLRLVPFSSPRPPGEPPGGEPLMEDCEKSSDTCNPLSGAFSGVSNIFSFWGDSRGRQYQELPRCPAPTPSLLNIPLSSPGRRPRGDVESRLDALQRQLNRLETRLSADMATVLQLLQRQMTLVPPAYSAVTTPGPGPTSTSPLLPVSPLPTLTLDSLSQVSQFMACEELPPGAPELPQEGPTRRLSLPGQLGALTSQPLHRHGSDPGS

Point of comparison: `Cc1nn(C2CCCCC2)c(N)c1-c1ccccc1`, “hERG current change (%, negative = inhibition) at 10uM” value -3.53%. Against it:
- CCC(C)(C(=O)NC1CCCCC1)N(C(=O)CC1NC(=O)NC1=O)c1c(C)n(C)n(-c2ccccc2)c1=O (stereo not shown) — higher, 12.8%
- Cc1onc(-c2ccccc2Cl)c1C(=O)Nc1nc2ccc(S(C)(=O)=O)cc2s1 — higher, -2.5%
- CC1(C)NC(=O)N(CC(=O)N2CCCC(C(F)(F)F)C2)C1=O (stereo not shown) — higher, 10.4%
- COC(=O)c1ccc(CNC(=O)COC(=O)c2cc(Cl)nc(Cl)c2)cc1 — higher, 8.69%
- CCn1c2ccccc2c2cc(NC(=O)C(=O)NCC3CCCO3)ccc21 (stereo not shown) — lower, -6.57%
- COc1cc2c(cc1NC(=O)C(C)OC(=O)/C=C/c1ccc(OC(F)F)cc1)oc1ccccc12 (stereo not shown) — higher, 7.07%
- COc1ccc(CCNc2cc(N3CCN(C(=O)c4ccc(C)cc4)CC3)ccc2[N+](=O)[O-])cc1OC — higher, 8.2%
- COC(=O)C(NC(=O)c1ccccc1)=C(C)C — higher, 0.816%
- O=C(NCc1ccc(F)cc1)C1CCN(C(=O)Nc2ccc(F)cc2)CC1 — lower, -49.2%
- Cc1ccccc1NC(=S)N1CCC(C(=O)c2ccc(F)cc2)CC1 — lower, -45%
- O=C(c1ccc(F)cc1)C1CCN(C(=S)Nc2ccc(F)cc2)CC1 — lower, -57.2%
- CCc1ccccc1NC(=S)N1CCC(C(=O)c2ccc(F)cc2)CC1 — lower, -63%
- O=C(c1ccc(F)cc1)C1CCN(C(=S)Nc2ccccc2)CC1 — lower, -28.8%
- Cc1ccc(CNC(=O)C2CCN(C(=O)Nc3ccccc3)CC2)cc1 — lower, -16.3%
- Cc1ccc(NC(=O)N2CCC(C(=O)NCc3ccc(F)cc3)CC2)cc1 — lower, -52.2%
- COc1ccc(C(=O)C2CCN(C(=S)Nc3ccc(F)cc3)CC2)cc1 — lower, -46.9%
- CCCNC(=S)N1CCC(C(=O)c2ccc(F)cc2)CC1 — lower, -8.84%
- C=CCNC(=S)N1CCC(C(=O)c2ccc(F)cc2)CC1 — lower, -44.4%
- CC(C)CNC(=S)N1CCC(C(=O)c2ccc(F)cc2)CC1 — lower, -61.4%
- O=C(c1ccc(F)cc1)C1CCN(C(=S)Nc2ccccc2Cl)CC1 — higher, 0.35%
- Cc1cn(C2C=CC(CO)O2)c(=O)[nH]c1=O (stereo not shown) — higher, 4.79%
- CCN(CC)S(=O)(=O)c1ccc(C(=O)NCCc2ccccn2)cc1 — higher, 10.8%
- Nc1ccc(-c2nc3ccc(N)cc3[nH]2)cc1 — higher, 7.85%
- O=c1c2cc([N+](=O)[O-])cc([N+](=O)[O-])c2[nH]n1-c1ccccc1 — higher, 17.2%
- C/C=C(\C)C(=O)NNC(=O)c1sc(-c2ccccc2)nc1C — higher, 16%
- Cc1nc2cc(NC(=O)Nc3ccc(Br)cc3)ccc2o1 — higher, 9.81%
- O=C(c1ccc(F)cc1)C1CCN(C(=O)Nc2ccc(F)cc2)CC1 — lower, -71.7%
- CSc1ccc(NC(=O)N2CCC(C(=O)c3ccc(F)cc3)CC2)cc1 — lower, -40.9%
- Cc1ccc(NC(=O)N2CCC(C(=O)c3ccc(F)cc3)CC2)cc1 — lower, -3.84%
- COCCNC(=S)N1CCC(c2nc(-c3ccc(N(C)C)cc3)no2)CC1 — lower, -12.9%
- Cc1cc(C)cc(NC(=O)N2CCC(NC(=O)c3ccc(F)cc3)CC2)c1 — lower, -35.5%
- Cc1cc(C)cc(NC(=O)N2CCC(C(=O)c3ccc(F)cc3)CC2)c1 — lower, -77.7%
- Cc1cccc(NC(=O)N2CCC(C(=O)c3ccc(F)cc3)CC2)c1 — lower, -40.6%
- COCCNC(=S)N1CCC(c2nc(-c3ccc(F)cc3)no2)CC1 — lower, -18.9%
- CC(C)CNC(=S)N1CCC(c2nc(-c3ccc(F)cc3)no2)CC1 — lower, -59.1%
- O=C(Nc1ccccc1)N(Cc1ccc(Cl)cc1)CC(O)C(F)(F)F (stereo not shown) — higher, 8.33%
- Cc1cccc(N2CCN(S(=O)(=O)c3cc(-c4cc(C)no4)ccc3C)CC2C)c1 (stereo not shown) — higher, 18.9%
- CC1SCC(NC(=O)c2ccc(Cl)cc2)CS1 (stereo not shown) — higher, -0.992%
- Cc1cc(NC(=O)CSCc2ccc([N+](=O)[O-])cc2)no1 — higher, -1.21%
- Cc1[nH]c2ccccc2c1C(=O)C(C)OC(=O)c1ccc(Cl)nc1 (stereo not shown) — lower, -12.9%
- COC(=O)c1ccccc1NC(=O)c1cc[n+](C)cc1 — higher, 11.8%
- CCOCCCNS(=O)(=O)c1ccc(NC(=O)N2c3ccccc3Sc3ccccc32)cc1 — higher, 3.13%
- O=C(NC1CCOC1)c1cc(COc2cccc(C(F)(F)F)c2)on1 (stereo not shown) — higher, 2.06%
- CCCCOC(=O)c1nc(Cl)c(Cl)c(N)c1Cl — higher, -0.0656%
- O=C(COC(=O)c1ncc(Cl)c(Cl)c1Cl)NC1CCCCCC1 — higher, 19%
- CCCCCCCOC(=O)c1nc(Cl)c(Cl)c(N)c1Cl — lower, -4.56%
- Nc1c(Cl)c(Cl)nc(C(=O)OCC(=O)NC2CCCCC2)c1Cl — lower, -58.2%
- CCCCCCCCOC(=O)c1nc(Cl)c(Cl)c(N)c1Cl — lower, -66.3%
- O=C(COC(=O)c1nsc(Cl)c1Cl)NC1CCCCC1 — higher, 17.1%
- CN1C(=O)/C(=C/c2cccn2-c2ccc3ccccc3c2)C(=O)NC1=S — higher, 12.2%
- Cc1c(Cc2ccccc2)c(=O)oc2cc(OCC(=O)NCC(O)c3ccccc3)ccc12 (stereo not shown) — higher, 28.7%
- C/C(CC(=O)Nc1cc(C)ccn1)=N\NC(=O)C(=O)NC(C)C — higher, 12.5%
- O=C(OCCOc1ccccc1Cl)c1ccc(-n2cnnn2)cc1 — lower, -19.2%
- O=C(c1cc(-c2ccc(Br)cc2)on1)N1CCCC1 — higher, 10.3%
- O=C(NCCCN1CCN(Cc2ccccc2Cl)CC1)Nc1ccccc1 — lower, -56.8%
- O=C(NCCN1CCN(Cc2ccccc2Cl)CC1)Nc1ccccc1 — lower, -47.5%
- COc1ccc(NC(=O)NCCCN2CCC(Cc3ccccc3)CC2)cc1 — lower, -77.5%
- Cc1ccccc1NC(=O)NCCCN1CCN(C2CCCCC2)CC1 — lower, -9.26%
- CSc1ccc(NC(=O)NCCN2CCc3ccccc3C2)cc1 — lower, -43.6%
- O=C(NCCN1CCN(c2ccccc2Cl)CC1)Nc1ccccc1 — lower, -34.1%
- Cc1ccccc1CC1CCN(CCCNC(=O)Nc2ccccc2)CC1 — lower, -68.5%
- CSc1ccc(NC(=O)NCCCN2CCC(Cc3ccccc3)CC2)cc1 — lower, -75.9%
- CSc1ccc(NC(=O)NCc2ccccc2)cc1 — higher, 19%
- COc1ccc(NC(=O)N2CCC(Cc3ccccc3)CC2)cc1 — higher, -3.45%
- Cc1ccccc1NC(=O)NCCCN1CCCC1 — higher, 26.6%
- COc1ccc(NC(=O)NCCCCc2ccccc2)cc1 — higher, 1.06%
- Cc1c(NC(=O)COc2c(F)c(F)c(F)c(F)c2F)c(=O)n(-c2ccccc2)n1C — higher, 0.328%
- COc1ccc(/C(C)=N/NC(=O)CNC(=O)/C=C\c2ccccc2)c(OC)c1 — lower, -9.28%
- C/C(=N\OCc1ccccc1C#N)c1cc2ccccc2o1 — higher, 0.146%
- O=C(NCCCN1CCOCC1)c1ccc2nc(Cc3cccc(Cl)c3)oc2c1 — lower, -7.7%
- COC(=O)c1ccccc1NC(=O)NCc1ccccn1 — lower, -6.01%
- O=C(CC(Cc1ccccc1)C(=O)O)Nc1ccc(F)cc1 (stereo not shown) — higher, 10.4%
- COC(=O)c1cc(=O)n(Cc2cccs2)c(=Nc2ccccc2)s1 — higher, -0.229%
- Oc1cccc(/C=N/Nc2ccc(Cl)nn2)c1O — higher, 8.72%
- CC(OC(=O)CNC(=O)c1ccco1)C(=O)Nc1ccc(Cl)cn1 (stereo not shown) — lower, -11.4%
- O=Cc1cn(CC(O)CN2CCCCC2)c2ccccc12 (stereo not shown) — higher, 27.3%
- O=C(/C=C/c1cn(CC(O)CN2CCOCC2)c2ccccc12)c1cccs1 (stereo not shown) — lower, -21.8%
- O=C(/C=C/c1cn(CC(O)CN2CCCCCC2)c2ccccc12)c1cccs1 (stereo not shown) — lower, -75.2%
- CCCN(CCC)CC(O)Cn1cc(/C=C/C(=O)c2cccs2)c2ccccc21 (stereo not shown) — lower, -30.7%
- CCCCN(C)CC(O)Cn1cc(/C=C/C(=O)c2cccs2)c2ccccc21 (stereo not shown) — lower, -33.7%
- O=C(/C=C/c1cn(CC(O)CN2CCCCC2)c2ccccc12)c1cccs1 (stereo not shown) — lower, -54.4%
- CCCC(=O)Nc1c(-c2ccccc2)c(=O)c(C)nn1-c1ccccc1 — higher, 10.3%
- Cc1ccc(S(=O)(=O)CCC(=O)Nc2ccc3nc(C)sc3c2)cc1 — higher, 3.75%
- CC(C)c1c(C(=O)N/N=C/c2ccc(-c3ccccc3)cc2)nnn1-c1nonc1N — higher, 26.6%
- C=CCc1ccccc1OCC(O)CNC(C)C.Cl (stereo not shown) — lower, -33.3%
- CCS(=O)(=O)n1nc(-c2ccc(OC)cc2)nc1N — higher, 11.6%
- COc1ccc(CCC(N)=O)cc1OC — higher, 11.1%
- COc1ccc(C(c2nnnn2CCc2ccccc2)N2CCN(C3CCCC3)CC2)cc1OC.Cl (stereo not shown) — lower, -64.3%
- COc1ccc(C(c2nnnn2C2CCCC2)N2CCN(C3CCCC3)CC2)cc1OC.Cl (stereo not shown) — lower, -22.7%
- Cl.N#Cc1cccc(C(c2nnnn2Cc2ccccc2)N2CCCC2)c1 (stereo not shown) — lower, -22.7%
- COc1ccc(CCn2nnnc2C(c2ccccc2)N2CCN(C)CC2)cc1OC.Cl (stereo not shown) — higher, 7.37%
- CC(C)(C)n1nnnc1C(c1cccc(C#N)c1)N1CCCCCC1 (stereo not shown) — lower, -4.75%
- COCCn1nnnc1C(c1cccc(C#N)c1)N1CCCCCC1.Cl (stereo not shown) — lower, -56.6%
- Cl.Fc1ccc(Cn2nnnc2C(c2ccc(Cl)cc2)N2CCSCC2)cc1 (stereo not shown) — higher, -1.72%
- N#Cc1cccc(C(c2nnnn2C2CCCC2)N2CCC(Cc3ccccc3)CC2)c1 (stereo not shown) — higher, 8.5%
- N#Cc1ccc(C(c2nnnn2CCc2ccccc2)N2CCCCCC2)cc1 (stereo not shown) — lower, -26.3%
- N#Cc1cccc(C(c2nnnn2CCc2ccccc2)N2CCN(C3CCCCC3)CC2)c1 (stereo not shown) — lower, -61%
- COCCn1nnnc1C(c1ccc(Cl)cc1)N1CCSCC1.Cl (stereo not shown) — lower, -51.9%
- Clc1ccc(C(c2nnnn2CCc2ccccc2)N2CCSCC2)cc1 (stereo not shown) — higher, 0.814%
